Screening results: PubChem, National Center for Advancing Translational Sciences (NCATS)
TDP1 block – qHTS Assay for Inhibitors of Tyrosyl-DNA Phosphodiesterase (TDP1); Tyrosyl-DNA phosphodiesterase 1 (Homo sapiens), Q9NUW8; recombinant TDP1, AlphaScreen DNA substrate cleavage; Potency, µM (top dose mostly 130 µM), most hits filed as inhibitors; 350,000 tested, 0.28% active; AID 485290, 2010; also: nearly all actives have a fitted effect of over 40% in size
Target sequence (Q9NUW8 whole entry, looked up): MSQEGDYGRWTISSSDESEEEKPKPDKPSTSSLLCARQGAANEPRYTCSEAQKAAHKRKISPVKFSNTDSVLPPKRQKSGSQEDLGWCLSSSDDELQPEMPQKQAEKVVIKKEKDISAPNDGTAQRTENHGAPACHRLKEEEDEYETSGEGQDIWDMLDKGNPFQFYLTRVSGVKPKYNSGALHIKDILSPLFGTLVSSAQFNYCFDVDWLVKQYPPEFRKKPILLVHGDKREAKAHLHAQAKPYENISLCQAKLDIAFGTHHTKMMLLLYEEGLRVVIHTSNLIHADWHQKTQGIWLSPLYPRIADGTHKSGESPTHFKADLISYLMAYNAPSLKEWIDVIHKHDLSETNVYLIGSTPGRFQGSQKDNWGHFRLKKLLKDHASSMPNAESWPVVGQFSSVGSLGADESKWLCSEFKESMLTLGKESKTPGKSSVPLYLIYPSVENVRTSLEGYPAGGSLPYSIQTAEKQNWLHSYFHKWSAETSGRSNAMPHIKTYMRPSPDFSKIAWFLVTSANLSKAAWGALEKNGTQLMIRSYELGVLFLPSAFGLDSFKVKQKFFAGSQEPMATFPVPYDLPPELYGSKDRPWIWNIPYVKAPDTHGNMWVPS
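AlphaScreen read-out: signal falls as enzyme removes the 3' tyrosine-FITC from a 5'-biotinylated DNA oligo (15 nM, 5 min, RT). Enzyme was E. coli-made recombinant Tdp1 at 1 nM, exposed to compound for 15 min beforehand; beads 10 ug/ml, 10 min.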
miR-21 act – qHTS Assay for Modulators of miRNAs and/orActivators of miR-21 | HeLa miR-21 FLuc reporter, luciferase, 48 h | Potency, µM (titrated, usually from 38.3 µM), usual class: activators | 340,000 tested, under 10 active | AID 2288, 2010;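 also: miR-21 action dims this reporter so a rising signal means less miR-21 action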
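Using DMEM plus 10% FBS, HeLa miR-21-FLuc cells are incubated with test compounds (final up to about 40uM) for 48 hours; firefly luciferase signal is then imaged following reagent-mediated lysis.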
TDP1 cell CPT – qHTS for Inhibitors of human tyrosyl-DNA phosphodiesterase 1 (TDP1): qHTS in cells in presence of CPT. Potency, µM (series often up to 46.2 µM), actives largely listed as inhibitors. chicken DT40 Tdp1-/-;hTDP1 cells + 20 nM CPT, ATP luminescence, 48 h. 420,000 tested, 12% active; also: nearly all actives have a fitted effect of over 55% in size
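Chicken DT40 Tdp1-/- cells stably complemented with human TDP1 were seeded at 400 cells/well in medium containing 20 nM camptothecin, exposed to pin-transferred compounds, and grown at 37 °C for at least 48 hr. Viability was read as ATP luminescence.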
uPA generation – qHTS for Inhibitors of Cell Surface uPA Generation | 330,000 tested, 0.31% active | cell surface uPA generation assay, qHTS | Potency, µM (series often up to 38.3 µM), most hits filed as inhibitors; active = well fitted inhibition curve with a large enough effect; inconclusive = small, poorly fitted or top-dose-only effect; inactive = no such curve, though single readings can be large or run the other way; tested in mouse RAW 264.7 cells; also: nearly all actives have a fitted effect of over 55% in size
TDP1 cell noCPT – qHTS for Inhibitors of human tyrosyl-DNA phosphodiesterase 1 (TDP1): qHTS in cells in absence of CPT; DT40 Tdp1-/- hTDP1 cells, no CPT, ATP luminescence, 48 h; Potency, µM (series often up to 46.2 µM), usual class: inhibitors; 420,000 tested, 15% active; AID 686978, 2013; also: nearly all actives have a fitted effect of over 55% in size
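No-CPT arm: Tdp1-/-;hTDP1 DT40 cells (400/well) plus compounds, incubated ≥48 hr at 37 °C. Readout CellTiter-Glo luminescence.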
Of the large screens only hits and unclear results are named; the others gave an inactive call. Sampled rows, rich in hits. Any-hit rate of the full collection: about 16%. Unless noted, calls follow the shape of the dose curve; as a rule, active = well fitted curve in the direction sought with a large enough effect; inconclusive = small, poorly fitted or top-dose-only effect, or another doubt; inactive = no such curve, though single readings can be large; an effect the other way counts as inactive or inconclusive.

COc1cccc(-c2nccc(NCc3cnc(C)cn3)n2)c1	none (no result: TDP1 block, miR-21 act, uPA generation)
CN(c1ccc(OCC(=O)N2CCOCC2)cc1)S(=O)(=O)c1ccc(Cl)cc1	TDP1 cell noCPT inconclusive
O=C(/C=C/c1ccco1)NC(=S)Nc1ccccc1	uPA generation inconclusive, TDP1 cell noCPT 25.9µM (no result: TDP1 block)
CC(C)CN(C(=O)c1ccc(N2CCCC2=O)cc1)C1CCS(=O)(=O)C1 (configuration not stated)	none (no result: miR-21 act)
Cc1cc(=O)n(C)c(=O)n1CCCCCN1CCCC1	none
CC(=O)c1ccc(NC(=O)OCCN2CCN(Cc3ccccc3)CCC2=O)cc1	none (no result: miR-21 act, TDP1 cell CPT, uPA generation, TDP1 cell noCPT)
O=C(Nc1ccc(C(=O)O)cc1)/C(=C\c1ccc([N+](=O)[O-])cc1)NC(=O)c1ccco1	none (no result: TDP1 block, miR-21 act, uPA generation)
CCOc1ccc(NC(=O)c2cc(OC)nc3ccccc23)cc1	TDP1 cell CPT 0.52µM, TDP1 cell noCPT 0.58µM (no result: TDP1 block)
COc1ccccc1/C=C/C(=O)OCC(=O)NNC(=O)c1ccccc1	TDP1 cell noCPT 18µM
CCOc1ccc(S(=O)(=O)N2CCN(C(=O)c3cc(C4CC4)nn3-c3ccccc3)CC2)cc1	TDP1 cell CPT 21µM, TDP1 cell noCPT 18µM (no result: miR-21 act)
Cc1c(NC(=O)C(F)(F)F)ccc2nc3c(=O)n(C)c(=O)n(C)c3nc12	TDP1 cell CPT inconclusive, TDP1 cell noCPT 16µM (no result: uPA generation)
CCN(CC(=O)Nc1ccccc1C(F)(F)F)C(=O)c1ccccc1OCc1ccc(F)cc1	TDP1 cell CPT 16µM, TDP1 cell noCPT 21µM (no result: TDP1 block, miR-21 act)
CC(c1ccc(F)cc1)n1c(Cn2ncc3ccccc3c2=O)n[nH]c1=S (configuration not stated)	TDP1 cell noCPT inconclusive
CCn1ccnc1CN(C)Cc1cn(C)nc1-c1ccccc1F	none
COc1ccc(CCNC(=O)c2ccc3nc(N4CCCCC4)sc3c2)cc1OC	TDP1 cell CPT 18.4µM, uPA generation inconclusive, TDP1 cell noCPT 20.6µM (no result: TDP1 block)
O=C(NCc1cccnc1)C(=O)NCC(c1ccco1)N1CCN(c2ccc(F)cc2)CC1 (configuration not stated)	TDP1 cell CPT 23.1µM, TDP1 cell noCPT 16.4µM
NC(=NCCc1ccc(Cl)cc1)NS(=O)(=O)c1ccccc1	TDP1 cell CPT inconclusive
COCCNc1nc(Nc2ccc(C(=O)OC)cc2)c2sccc2n1	TDP1 cell CPT 11.6µM, TDP1 cell noCPT 16.4µM (no result: TDP1 block, miR-21 act, uPA generation)
CCN(CCCNC(=O)CSc1cc(=O)n(CC)c2ccccc12)c1cccc(C)c1	TDP1 cell CPT 21µM, TDP1 cell noCPT 21µM (no result: uPA generation)
Cc1cc(C)cc(C(=O)N2CC(=O)Nc3ccccc32)c1	TDP1 cell CPT 0.92µM, TDP1 cell noCPT 0.581µM
COc1cccc(N/C=C/C(=O)c2ccc(C)cc2)c1	uPA generation 8.9µM (no result: TDP1 block)
Cc1cc(C(=O)C(C)OC(=O)c2ccc(NC(=O)CC#N)cc2)c(C)n1-c1ccccc1 (configuration not stated)	TDP1 cell CPT inconclusive, TDP1 cell noCPT 18µM (no result: TDP1 block, miR-21 act)
CCOc1cc2c(C#N)c(N(CC)CC)nc(N)c2c(N)n1	TDP1 cell CPT inconclusive, TDP1 cell noCPT 16.4µM (no result: TDP1 block, miR-21 act)
O=C(CNc1ccc2ccccc2c1)N/N=C/c1ccccn1	TDP1 cell CPT inconclusive, TDP1 cell noCPT 18.4µM
CCOC(=O)c1[nH]c(C)c(C(=O)Nc2cc(Cl)ccc2C)c1C	TDP1 cell CPT 0.15µM, TDP1 cell noCPT 0.16µM (no result: uPA generation)
O=C(O)/C=C/C(=O)N1CCN(c2ccccc2F)CC1	none
CCCOC(=O)c1ccc(OCC(O)Cn2c(C)nc3ccccc32)cc1 (configuration not stated)	TDP1 cell CPT 2.6µM, TDP1 cell noCPT 2.6µM
CCN(C(=O)c1cc(S(=O)(=O)N2CCCC2)ccc1C)C1CCS(=O)(=O)C1 (configuration not stated)	none (no result: miR-21 act)
Cc1ccccc1CN1N=C(/C=C/c2ccccc2)CCC1=O	TDP1 cell noCPT 23µM
Cc1cccc(-c2nc(CSCC(=O)N3CCN(c4ccccc4)CC3)c(C)o2)c1	TDP1 cell CPT inconclusive, TDP1 cell noCPT inconclusive (no result: uPA generation)
CCCCC(=O)Nc1ccc(C(=O)OCc2cc(=O)n3ccsc3n2)cc1	TDP1 cell CPT inconclusive, TDP1 cell noCPT 16µM (no result: uPA generation)
Cc1cn2c(=O)cc(COc3ccc(NC(=O)c4ccc(C(C)(C)C)cc4)cc3)nc2s1	TDP1 cell CPT inconclusive, TDP1 cell noCPT inconclusive (no result: uPA generation)
Cc1ccc(C(=O)OCC(=O)Nc2ccc(C)c(S(=O)(=O)N3CCCCC3)c2)c(O)c1	none (no result: TDP1 block, miR-21 act, uPA generation)
NC(=O)C1CCN(C(=O)CN2CCN(c3cccc(C(F)(F)F)c3)CC2)CC1	none
Cc1nc2ncnn2c(C)c1CCC(=O)NCc1ccco1	none
COc1cc2cc(CN(CCO)C(=O)c3cccs3)c(=O)[nH]c2cc1OC	none (no result: uPA generation)
CCCN(CC1CC1)c1nc(N)c2c(N)nc(OC)cc2c1C#N	TDP1 cell CPT 16.4µM, TDP1 cell noCPT 23.1µM
CCN(CC(=O)NCc1cccs1)C(=O)c1ccc(S(=O)(=O)Nc2ccccc2OC)cc1	none (no result: miR-21 act)
O=C1CC(NS(=O)(=O)c2cccs2)CN1c1ccc(F)cc1 (configuration not stated)	none (no result: TDP1 block, miR-21 act)
CC(=O)N1c2ccc(S(=O)(=O)NCCC(=O)N(C)Cc3ccccc3)cc2CC1C (configuration not stated)	TDP1 cell CPT inconclusive, TDP1 cell noCPT inconclusive
Nc1nc(CCl)nc(N(c2ccccc2)c2ccccc2)n1	miR-21 act inconclusive, TDP1 cell CPT inconclusive, TDP1 cell noCPT inconclusive
COc1cccc(/C=N/NC(=O)c2cnccn2)c1	none
Cn1c(SCC(=O)Nc2ccc(Cl)cc2)nnc1C1CC1	none
O=C(NC1CCCC1)C1c2ccccc2OCC(=O)N1CCc1ccccc1 (configuration not stated)	TDP1 cell noCPT inconclusive (no result: TDP1 block, miR-21 act, uPA generation)
CCc1cccc2nc3c(c([Si](CC)(CC)CC)c12)Cn1c-3cccc1=O	none (no result: miR-21 act, TDP1 cell CPT, uPA generation, TDP1 cell noCPT)
O=C(N=Nc1c(O)[nH]c2ccccc12)Nc1ccccc1	TDP1 cell CPT 18µM, TDP1 cell noCPT inconclusive (no result: TDP1 block, miR-21 act)
CC(C)(CO)NC(=O)CC1C(=O)NCCN1Cc1ccc(-c2ccccc2)cc1 (configuration not stated)	TDP1 cell noCPT inconclusive
O=C1C=CC(=O)c2c(O)c(N3CCN(CCO)CC3)c(Cl)c(O)c21	TDP1 cell CPT 0.581µM, TDP1 cell noCPT 0.581µM (no result: TDP1 block, miR-21 act)
Cc1ccc2[nH]c(O)c(N=Nc3ccccc3[N+](=O)[O-])c2c1	TDP1 cell CPT 8.2µM, TDP1 cell noCPT 5.8µM (no result: TDP1 block, miR-21 act)
